Measurements taken from PubChem BioAssay (NCATS).
Records with an inconclusive call do not appear. Where a call stands in place of a potency, no number is given. Activity calls are given as the source filed them. Calls follow the shape of the dose curve; as a rule, active = well fitted curve in the direction sought with a large enough effect; inconclusive = small, poorly fitted or top-dose-only effect, or another doubt; inactive = no such curve, though single readings can be large; an effect the other way counts as inactive or inconclusive.

How the values were obtained:
[1] = system: Zika virus NS2B-NS3 protease; assay: Primary screen GU AMC qHTS for Zika virus inhibitors (AID 1347154); also: nearly all actives have a fitted effect of over 70% in size; also: potency is read from the fitted curve at half-maximal effect
In short: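 Unlinked Zika NS2B hydrophilic domain/NS3 protease domain noncovalent complex (25 nM final) in 10 mM Tris-HCl pH 8.0, 0.01% Tween 20, with AMC peptide substrate. Fluorescence (ex 340, em 450 nm) change over 15 min, room temperature; percent inhibition fitted to 4-parameter Hill equation.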

[2] = system: Zika virus NS2B-NS3 protease (linked); assay: 384 well plate NINDS AMC confirmatory qHTS for Zika virus inhibitors (AID 1347163); conditions: Recombinant NS2B-NS3 protease, Ac-VKTGKR-AMC fluorescence; also: potency is read from the fitted curve at half-maximal effect; nearly all actives have a fitted effect of over 50% in size
In short: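 Fluorescence at 355/460 nm was read after 25 minutes of cleavage of 30 microM Ac-VKTGKR-AMC at room temperature, in the dark. Before substrate addition, compounds (up to 1 mM final) sat ~15 minutes with 5, 30 or 60 nM linked protease. Signals were normalized to no-enzyme and no-inhibitor wells.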

[3] = system: Zika virus NS2B-NS3 protease (unlinked); assay: Optimization of GU AMC qHTS for Zika virus inhibitors: Unlinked NS2B-NS3 protease assay (AID 1347151); also: nearly all actives have a fitted effect of over 80% in size; also: potency is read from the fitted curve at half-maximal effect
In short: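 Fluorescence gain (340/450 nm) over 15 min at room temperature, ~20% conversion, gave percent inhibition fitted to a 4-parameter Hill equation; enzyme was unlinked NS2B-NS3 (25 nM final), pH 8.0 Tris buffer.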

[4] = system: Zika virus NS2B-NS3 protease (unlinked complex); assay: Primary screen GU Rhodamine qHTS for Zika virus inhibitors: Unlinked NS2B-NS3 protease assay (AID 1347159); also: nearly all actives have a fitted effect of over 60% in size
In short: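 Unlinked NS2B/NS3, 25 nM; Rhod110 peptide, 1.5 microM; compounds, up to 114 microM. Reaction run 15 min at RT in 10 mM Tris-HCl pH 8.0, 0.01% Tween 20; kinetic fluorescence change fitted with a 4-parameter Hill model.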

[5] = system: Zika virus NS2B-NS3 protease (linked construct); assay: Primary screen NINDS Rhodamine qHTS for Zika virus inhibitors (AID 1347160); also: nearly all actives have a fitted effect of over 55% in size
In short: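 Single-chain NS2B-NS3 protease, 25 nM, pH 8.0; compounds preincubated 15 min. Activity: Rhodamine110 release from 1.5 microM substrate over 15 min, room temperature, data fitted to 4-parameter Hill.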

[6] = system: Zika virus NS2B-NS3 protease (linked construct); assay: Confirmatory screen NINDS AMC qHTS for Zika virus inhibitors (AID 1347152); also: top concentration of the series differs between compounds; nearly all actives have a fitted effect of over 70% in size
In short: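 IC50s from 4-parameter Hill fits of percent inhibition, based on AMC fluorescence gain (340/450 nm) over 15 min with 10 microM Bz-Nle-KRR-AMC. Enzyme: 1 nM linked NS2B-NS3 in Tris-HCl pH 8.0; 15-min compound preincubation.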

[7] = system: Zika virus NS2B-NS3 protease (unlinked complex); assay: Confirmatory screen GU AMC qHTS for Zika virus inhibitors (AID 1347153); also: nearly all actives have a fitted effect of over 70% in size
In short: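 Unlinked enzyme 25 nM, Tris pH 8.0/0.01% Tween 20; cpd 15 min RT, dark; + AMC substrate 10 µM (Km 18.3 µM); 340/450 nm read at t0 and 15 min; % inhibition → 4-param fit.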

[8] = ZIKV-mCherry secondary qHTS for Zika virus inhibitors (AID 1347158); also: top concentration of the series differs between compounds
In short: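 Percent infection is the share of Hoechst-identified Vero nuclei with mCherry signal above 450 RFU (3 SD over negative controls). Cells were infected with recombinant ZIKV-mCherry at MOI 1 after compound addition and imaged 48–72 h later.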

**Q.** Which Potency [1] does the source give for CN1CCN(c2cc3c(nn2)Oc2ccccc2N3C)CC1 here?
**A.** The Potency was 9.89 µM (active).

**Q.** For COc1ccc(Br)cc1S(=O)(=O)NC(=O)/C=C/c1ccccc1Cc1ccc2ccccc2c1, which Potency [2] is on record?
**A.** Its Potency is 0.251 µM (active).

**Q.** For O=C(CS)Nc1ccccc1, which Potency [1] is on record?
**A.** Its Potency is “inactive”.

**Q.** For Nc1nc(SCc2ccc([N+](=O)[O-])cc2)c2ncn([C@@H]3O[C@H](CO)[C@@H](O)[C@H]3O)c2n1, which Potency [3] is on record?
**A.** The Potency was “inactive”.

**Q.** What about the Potency [1] of the same molecule?
**A.** Its Potency is “inactive”.

**Q.** Which results are given for Fc1ccc2[nH]c(CN3CCN(c4ccccn4)CC3)cc2c1?
**A.** Potency [3]: inactive; Potency [4]: inactive; Potency [5]: inactive

**Q.** Which Potency [1] does the source give for N=C(N)N here?
**A.** Its Potency is “inactive”.

**Q.** Which Potency [3] does the source give for CCC1C(=O)OCC1Cc1cncn1C (configuration not stated) here?
**A.** Its Potency is “inactive”.

**Q.** What about the Potency [1] of the same molecule?
**A.** The Potency was “inactive”.

**Q.** Which Potency [1] does the source give for O=C(/C=C/c1ccccc1)NCCO here?
**A.** Its Potency is “inactive”.

**Q.** Which results are given for Nc1nc(Cl)nc2c1ncn2[C@@H]1O[C@H](CO)[C@@H](O)[C@H]1O?
**A.** Potency [3]: inactive; Potency [1]: inactive

**Q.** For Nc1ncnc2c1ncn2[C@@H]1O[C@H](COP(=O)(O)CP(=O)(O)OP(=O)(O)O)[C@@H](O)[C@H]1O, which Potency [3] is on record?
**A.** Its Potency is “inactive”.

**Q.** And the Potency [1]?
**A.** The Potency was “inactive”.

**Q.** With CC(C)CC(NP(=O)(O)O[C@@H]1O[C@@H](C)[C@H](O)[C@@H](O)[C@H]1O)C(=O)NC(Cc1c[nH]c2ccccc12)C(=O)O (some centres not stated) as the molecule, how does the Potency [3] read?
**A.** Its Potency is “inactive”.

**Q.** With CSc1ccccc1N1CCN(CCCCCC(=O)NC2CCCc3ccccc32)CC1 (configuration not stated) as the molecule, how does the Potency [3] read?
**A.** The Potency was “inactive”.

**Q.** What about the Potency [1] of the same molecule?
**A.** The Potency was “inactive”.

**Q.** With COc1ccnc2c1CCCCC2S(=O)c1nc2ccccc2[nH]1 (configuration not stated) as the molecule, how does the Potency [1] read?
**A.** Its Potency is 35.5 µM (active).

**Q.** Which Potency [3] does the source give for CCCCN(CC)c1nc(C)nc2c1c(C)cn2-c1c(C)cc(C)cc1C here?
**A.** Its Potency is 26.7 µM (active).

**Q.** And the Potency [6]?
**A.** The Potency was “inactive”.

**Q.** And the outcome [7]?
**A.** The outcome was “inactive”.

**Q.** And the Potency [4]?
**A.** The Potency was “inactive”.

**Q.** What about the Potency [5] of the same molecule?
**A.** Its Potency is “inactive”.

**Q.** Which Potency [1] does the source give for COc1cc(NC(C)CCCN)c2ncccc2c1 (configuration not stated) here?
**A.** The Potency was “inactive”.

**Q.** With OC[C@H]1O[C@@H](n2cnc3c(NC4CCCC4)ncnc32)[C@H](O)[C@@H]1O as the molecule, how does the Potency [3] read?
**A.** The Potency was “inactive”.

**Q.** And the Potency [1]?
**A.** Its Potency is “inactive”.

**Q.** For C[N+]1(C)[C@@H]2CC(OC(=O)[C@H](CO)c3ccccc3)C[C@H]1[C@@H]1O[C@@H]12 (some centres not stated), which Potency [1] is on record?
**A.** Its Potency is “inactive”.

**Q.** Which Potency [1] does the source give for CNC(=O)c1c(I)c(NC(=O)CCCCC(=O)Nc2c(I)c(C(=O)O)c(I)c(C(=O)NC)c2I)c(I)c(C(=O)O)c1I here?
**A.** The Potency was “inactive”.

**Q.** Which Potency [3] does the source give for C[N+]1(C)CCC(OC(=O)C(c2ccccc2)c2ccccc2)CC1 here?
**A.** The Potency was “inactive”.

**Q.** What about the Potency [1] of the same molecule?
**A.** The Potency was “inactive”.

**Q.** With Nc1ccc(C(=O)O)c(O)c1 as the molecule, how does the Potency [1] read?
**A.** The Potency was “inactive”.

**Q.** With Nc1ncnc2c1ncn2[C@@H]1O[C@H](COP(=O)(O)OP(=O)(O)OP(=O)(O)OP(=O)(O)OC[C@@H]2O[C@H](n3cnc4c(N)ncnc43)[C@@H](O)[C@H]2O)[C@@H](O)[C@H]1O as the molecule, how does the Potency [3] read?
**A.** The Potency was “inactive”.

**Q.** What about the Potency [1] of the same molecule?
**A.** The Potency was “inactive”.

**Q.** Which Potency [1] does the source give for CCCCCCCCCCCCCCCCCC(=O)O here?
**A.** Its Potency is “inactive”.

**Q.** What does the source list for O=[N+]([O-])c1ccc(CNc2nc(NCc3cccc(C(F)(F)F)c3)nc3nc[nH]c23)cc1?
**A.** Potency [3]: inactive; Potency [4]: inactive; Potency [5]: inactive

**Q.** Which Potency [1] does the source give for Cc1[nH]cnc1CN1CCc2c(c3ccccc3n2C)C1=O here?
**A.** The Potency was “inactive”.

**Q.** What does the source list for Clc1ccc(N2CCN(Cc3c[nH]c4ncccc34)CC2)cc1?
**A.** Potency [3]: inactive; Potency [1]: inactive

**Q.** For CNC(=O)[C@H]1O[C@@H](n2cnc3c(NCc4cccc(I)c4)ncnc32)[C@H](O)[C@@H]1O, which Potency [3] is on record?
**A.** The Potency was “inactive”.

**Q.** And the Potency [1]?
**A.** Its Potency is “inactive”.

**Q.** With CC(N)C(=O)OC(C)(C)Cc1ccc(Cl)cc1 (configuration not stated) as the molecule, how does the Potency [3] read?
**A.** The Potency was “inactive”.

**Q.** And the Potency [1]?
**A.** Its Potency is “inactive”.

**Q.** With CSc1nc(N)c2ncn([C@@H]3O[C@H](COP(=O)(O)OP(=O)(O)OP(=O)(O)O)[C@@H](O)[C@H]3O)c2n1 as the molecule, how does the Potency [3] read?
**A.** The Potency was “inactive”.

**Q.** What about the Potency [1] of the same molecule?
**A.** Its Potency is “inactive”.

**Q.** What does the source list for Cc1cc(NC(=O)Nc2ccc3c(ccn3C)c2)sn1?
**A.** Potency [3]: inactive; Potency [1]: inactive

**Q.** For C=CCCCCCCCCC(=O)O, which Potency [1] is on record?
**A.** Its Potency is “inactive”.

**Q.** With CNC(=O)[C@H]1O[C@@H](n2cnc3c(NCc4ccc(N)cc4)ncnc32)[C@H](O)[C@@H]1O as the molecule, how does the Potency [3] read?
**A.** Its Potency is “inactive”.

**Q.** What about the Potency [1] of the same molecule?
**A.** The Potency was “inactive”.

**Q.** For O=c1[nH]c2cc([N+](=O)[O-])c([N+](=O)[O-])cc2[nH]c1=O, which Potency [3] is on record?
**A.** The Potency was “inactive”.

**Q.** What about the Potency [1] of the same molecule?
**A.** Its Potency is “inactive”.

**Q.** Which Potency [1] does the source give for O=C(O)c1cc([N+](=O)[O-])ccc1NCCCc1ccccc1 here?
**A.** The Potency was “inactive”.

**Q.** With c1ccc2sc(SSc3nc4ccccc4s3)nc2c1 as the molecule, how does the Potency [1] read?
**A.** Its Potency is “inactive”.

**Q.** Which Potency [3] does the source give for CNc1ncnc2c1ncn2[C@@H]1O[C@H](CO)[C@@H](O)[C@H]1O here?
**A.** The Potency was “inactive”.

**Q.** What about the Potency [1] of the same molecule?
**A.** The Potency was “inactive”.

**Q.** Which Potency [1] does the source give for O=C1CN(/N=C/c2ccc([N+](=O)[O-])o2)C(=O)N1 here?
**A.** Its Potency is “inactive”.

**Q.** With O=C(CCN1CCN(CCO)CC1)N1c2ccccc2Sc2ccc(C(F)(F)F)cc21 as the molecule, how does the Potency [1] read?
**A.** The Potency was “inactive”.

**Q.** For CCCCCCCCCCCCOCCO, which Potency [1] is on record?
**A.** The Potency was “inactive”.

**Q.** For O=c1[nH]c2ccccc2n1CCCN1CCN(C(c2ccccc2)c2ccccc2)CC1, which Potency [1] is on record?
**A.** Its Potency is “inactive”.

**Q.** With NCCO as the molecule, how does the Potency [1] read?
**A.** The Potency was “inactive”.

**Q.** Which Potency [1] does the source give for CC1(C)S[C@@H]2[C@H](NC(=O)[C@H](N)c3ccccc3)C(=O)N2[C@H]1C(=O)O here?
**A.** Its Potency is “inactive”.

**Q.** What does the source list for CN(C)[C@@H]1C(=O)C(C(=O)NCN2CCCC2)=C(O)[C@@]2(O)C(=O)C3=C(O)c4c(O)cccc4[C@@](C)(O)C3C[C@@H]12 (some centres not stated)?
**A.** outcome [8]: inactive; Potency [2]: 0.891 µM (active)
